Shown are actives, neighbours in structure and some others; about 20% of the full set was active somewhere.
Shiga toxin inh: Shiga toxin inhibition. AID 2315. 290,000 tested, 9.2% active. Vero cells, Shiga toxin protein synthesis inhibition reporter. inhibition, % at 38.7 µM; in the data active = inhibition mostly above about 28%, no sharp cut-off; inactive = mostly below about 43%; note: 0% is about no effect
HCMV antiviral: inhibitors of human cytomegalovirus; AID 1259415; HFF cells, HCMV-luciferase reporter, 72 h; stronger effect = lower value; activity change, negative = inhibition, % at 57.5 µM; 410,000 tested, 4.5% active; in the data active = activity change below about -60%; inconclusive = no clear call, values can overlap the other calls; inactive = above about -39%; note: % is set by controls: 0 for no effect and ±100 for the full control effect
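After 16 h attachment at 37C, HFF cells received test compound and HCMV-luciferase (1 PFU/cell); reporter luminescence read 72 h later, data normalized against buffer-only and known inhibitor Salinomycin.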
Pf growth 96h: P. falciparum growth inhibition at 96 hours. 320,000 tested, 6.9% active. Potency, µM (doses to about 28.7 µM), for the others: at the top dose activity change, negative = inhibition, usual class: inhibitors. P. falciparum luciferase reporter growth, 96 h; note: potency is the fitted concentration of half-maximal effect; % is set by controls: 0 for no effect and ±100 for the full control effect
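Infected RBCs, 2% Hct / 0.05% parasitemia final; luciferase-reporter P. falciparum; cpd 96 h, 37 C, 5% CO2; luciferase detection reagent; luminescence.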
Pf growth 48h: P. falciparum growth inhibition at 48 hours (one generation) | P. falciparum luciferase growth in erythrocytes, 48 h | Potency, µM (series often up to 28.7 µM), without a hit: at the top dose activity change, negative = inhibition, actives largely listed as inhibitors | 310,000 tested, 5.9% active | AID 504832; note: potency is the fitted concentration of half-maximal effect; % is set by controls: 0 for no effect and ±100 for the full control effect
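First compound was added to culture medium, then infected red cells at 0.1% parasitemia and 2% hematocrit (final). After incubation at 37 C under 5% CO2, luciferase detection reagent was dispensed and light output recorded.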
CHX counter: counter-screen for Shiga toxin inhibitors: cycloheximide protein synthesis inhibition. 300,000 tested, 12% active. cell reporter, cycloheximide protein synthesis inhibition counterscreen. AID 2314. max response, %; in the data active = max response mostly above about 13%, no sharp cut-off; inactive = mostly below about 14%; note: read at 38.3 µM for the half of the compounds with a filed dose; 0% is about no effect
* hit, by the source's call; i = inactive; ? = inconclusive; / = no result given; [ ] = remark or other dose. Unless noted, calls come from the whole dose curve; as a rule, active = well fitted inhibition curve with a large enough effect; inconclusive = small, poorly fitted or top-dose-only effect, or another doubt; inactive = no such curve, though single readings can be large or run the other way.

SMILES	Shiga toxin inh	HCMV antiviral	Pf growth 96h	Pf growth 48h	CHX counter
CON(C)C(=O)/C=C/[C@@H](CC1CCCC1)NC(=O)C(F)(F)F	/	-14	/	/	/
O=C1CNC(=O)/C(=C/c2cccs2)N1	11	18	252%	63%	8
O=C(C[n+]1cccc(CNC(=O)c2ccc(OC(F)F)cc2)c1)Nc1cc(C(F)(F)F)ccc1Cl	-7	41	0.93µM*	1.7µM*	-2
CN(C)CCCN(CCCNC(=O)/C=N/O)Cc1ccccc1	-10	27	-27%	1%	-7
Cc1ccc2cc(CCNC(=O)C(=O)c3c(C)[nH]c4ccccc34)c(=O)[nH]c2c1	-23	7	-26%	?	-3
CCOC(=O)C(O)C1CCc2c([nH]c3ccc(C)cc23)C1=O (stereo not drawn)	50	29	42%	?	25*
COCCCn1cc(C(=O)c2cc(Br)ccc2O)cc(C#N)c1=O	-7	-25	9.3µM*	?	2
COc1cc(OC)c(NC(=O)Nc2c(C)n(C)n(-c3ccccc3)c2=O)cc1Cl	/	-10	/	/	/
c1ccc(CCNCC2COc3ccccc3O2)cc1 (stereo not drawn)	28*	-9	5%	/	19*
CCOC(=O)C1(Cc2ccccc2C)CCCN(C(=O)COC)C1 (stereo not drawn)	41*	32	?	-6%	23*
Cc1ccc(S(=O)(=O)N2CCN(C(=O)CSC(=S)N3CCCC3)CC2)c(C)c1	/	-23	?	?	/
CN1CCN(C(=O)CCN2C(=O)/C(=C\c3ccccc3F)SC2=S)CC1	-15	-21	12µM*	?	-2
COC(=O)CCNC(=O)Cc1ccc(S(=O)(=O)N2CCCCC2)s1	/	13	5%	?	/
COc1cccc(CNC(=O)c2ccc3nc(-c4ccccc4)c(-c4ccccc4)nc3c2)c1OC	/	5	/	/	/
O=S(=O)(Cc1ccccc1)Nc1ccc(Br)cn1	-4	-27	?	-9%	-3
O=C(NCc1cc(C(F)(F)F)cc(C(F)(F)F)c1)C1CC(c2c(Cl)cccc2Cl)=NO1 (stereo not drawn)	-4	0	?	-2%	-4
COc1ccc(Br)cc1CN(C)CC(=O)NCc1ccc(F)cc1	1	-30	-10%	-4%	-5
C(=N\c1nc2ccccc2[nH]1)/c1cccs1	27	69	10µM*	29%	4
N#Cc1c(N2CCCC2)ccc(Br)c1Cl	1	-13	44%	50%	2
COc1ccc(-c2noc(CN3CCC(Cc4ccccc4)CC3)n2)cc1	-6	-24	/	10%	-2
C=CCSc1nc(C)c(CC(=C)C)c(=O)[nH]1	-12	12	?	40%	-1
Cc1ccc2nc3c(c(Nc4ccc(O)cc4)c2c1)CCC3	21	?	-87%	2.3µM*	2
Cc1ccc(NP(=O)(c2ccccc2)c2nc3ccccc3s2)cc1 (stereo not drawn)	62*	-26	26%	-2%	31*
O=C(CSc1ccc(Cl)cc1)N1CCCC1	65	19	14%	50%	46*
O=C(NCCc1ccccc1)c1cc(S(=O)(=O)N2CCOCC2)ccc1F	45	-14	/	14%	19*
SMILES	Shiga toxin inh	HCMV antiviral	Pf growth 96h	Pf growth 48h	CHX counter
C[n+]1ccccc1/C=C1\Sc2ccccc2N1CCO	-6	?	2.1µM*	?	-3
CC(C)OCCCNc1ncnc2c1[nH]c1ccccc12	13	-75*	?	5.9µM*	16*
O=C(NC(=S)NC1CCSC1=O)c1cccc([N+](=O)[O-])c1 (stereo not drawn)	-2	-34	?	33%	7
COc1ccc(CCNC(=O)c2cnn(-c3cccc(C)c3)c2C2CCN(C(=O)OC(C)(C)C)CC2)cc1OC	/	0	/	/	/
CC(C)=CC(=O)Oc1ccc(C(=O)N(C)c2ccccc2I)cc1	18	/	/	/	-2
C#CC(C)(C)NS(=O)(=O)c1cc(-c2nnc(Nc3ccc(C)cc3)c3ccccc23)ccc1C	/	-87*	/	/	/
CCOc1ccc(C(CC(=O)O)NC(=O)c2ccco2)cc1OC (stereo not drawn)	-5	-100*	51%	5%	-2
Cn1cccc1Cc1nnc(SCC(=O)N2CCCc3ccccc32)n1-c1ccc(F)cc1	-9	0	8.3µM*	?	-3
COc1ccccc1CNC(=O)CCS(=O)(=O)c1ccc2c(c1)CC(C)N2C(=O)C1CC1 (stereo not drawn)	27	-33	31%	?	-3
Cc1c(CC(=O)N2CCCCC2)c(=O)oc2cc(O)ccc12	/	-1	/	/	/
CC(Oc1ccccc1)C(=O)Nc1nc2ccc(S(N)(=O)=O)cc2s1 (stereo not drawn)	/	19	/	/	/
COc1ccc([C@H]2CC(=O)C[C@@H](CCn3nnc4ccccc43)O2)cc1	/	-16	/	/	/
Fc1ccc(CCN2CCN=C2Nc2ccccc2)cc1	/	10	?	?	/
Cc1ccccc1NC(=O)C1COc2ccccc2O1 (stereo not drawn)	/	16	53%	14%	0
COc1ccc(-c2nc(CNS(=O)(=O)c3ccc(F)cc3)cs2)cc1	/	-73*	/	/	/
O=C1CN(C(=O)CSc2nnc3ccccn23)c2ccccc2N1	6	6	?	2%	-4
FC(F)(F)c1ccc(C2Nc3cccc4cccc(c34)N2)cc1	-10	8	?	?	-2
O=C(NCCCn1cccn1)c1cc(COc2ccc(F)cc2Cl)on1	22*	1	44%	19%	19*
CCCCc1nc2cc(C(=O)N3CCC(OC)CC3)ccc2o1	44*	69	49%	31%	27*
O=[N+]([O-])c1cccc(CSC2=NCCN2S(=O)(=O)c2ccccc2)c1	-10	-74*	?	?	8
CCCNC(=O)C[C@@H]1C[C@@H]2c3cc(NS(=O)(=O)c4ccc(OC)cc4)ccc3O[C@@H]2[C@@H](CO)O1	/	-14	/	/	/
COc1cc(NC(=O)COc2cc(O)c3c(c2)OC(C)(C)CC3=O)cc(OC)c1OC	-3	0	4.1µM*	?	-3
CC(C)C[C@@]12C(=O)N(c3cccc(Cl)c3)C(=O)N1[C@H](c1ccc(Cl)cc1)[C@@H]1C(=O)N(C3CCCCC3)C(=O)[C@@H]12	/	-1	64%	?	/
O=C(NCC(c1ccc2c(c1)OCO2)N1CCN(c2ccccc2)CC1)c1ccccc1 (stereo not drawn)	/	17	/	/	/
Cn1cc(/C=C(\NC(=O)c2ccccc2Cl)C(=O)NCCCN2CCOCC2)c2ccccc21	6	-6	10µM*	?	1
SMILES	Shiga toxin inh	HCMV antiviral	Pf growth 96h	Pf growth 48h	CHX counter
CCOC(=O)c1ccc(Nc2ncnc3nc[nH]c23)cc1	44*	-8	10%	62%	22*
C=CCN(c1ccccc1C(=O)O)S(=O)(=O)c1ccc(NC(=O)OC)cc1	9	17	48%	2.3µM*	-3
O=C(COc1nsnc1N1CCOCC1)Nc1ccc(Cl)cc1	3	-10	-7%	11%	-2
CCCCOC(=O)c1ccc(S(N)(=O)=O)o1	-14	-10	?	11%	11*
CCn1c(SCC(=O)Nc2cccc(O)c2)nc2c1c(=O)n(C)c(=O)n2C	-10	3	?	4%	1
CC(=O)Nc1ccc(C2CC(c3ccc(Cl)cc3)=NN2c2ccccc2)cc1 (stereo not drawn)	-5	?	4.7µM*	/	9
N#Cc1nc(-c2ccco2)oc1NCc1cccnc1	9	70	67%	-10%	-4
O=C1Nc2ccccc2C1(O)Cc1ccncc1 (stereo not drawn)	-7	-29	9.3µM*	12%	13
CCOC(=O)Cn1cnc2sc(C(=O)OC)c(C)c2c1=O	25*	-34	60%	14%	11

Bioassay records from PubChem BioAssay.
